# Results with a measured potency or affinity are listed apart. Calls of active or inactive are those of the source. The rule behind the calls is not given here.
# Target: Luciferin 4-monooxygenase (Photinus pyralis) (UniProt P08659)
# Assay: inhibition of purified Photinus pyralis luciferase – biochemical, dry powder samples, plate reader, dose response (AID 588451)
# Chain of Luciferin 4-monooxygenase (Photinus pyralis) (P08659 whole entry, looked up): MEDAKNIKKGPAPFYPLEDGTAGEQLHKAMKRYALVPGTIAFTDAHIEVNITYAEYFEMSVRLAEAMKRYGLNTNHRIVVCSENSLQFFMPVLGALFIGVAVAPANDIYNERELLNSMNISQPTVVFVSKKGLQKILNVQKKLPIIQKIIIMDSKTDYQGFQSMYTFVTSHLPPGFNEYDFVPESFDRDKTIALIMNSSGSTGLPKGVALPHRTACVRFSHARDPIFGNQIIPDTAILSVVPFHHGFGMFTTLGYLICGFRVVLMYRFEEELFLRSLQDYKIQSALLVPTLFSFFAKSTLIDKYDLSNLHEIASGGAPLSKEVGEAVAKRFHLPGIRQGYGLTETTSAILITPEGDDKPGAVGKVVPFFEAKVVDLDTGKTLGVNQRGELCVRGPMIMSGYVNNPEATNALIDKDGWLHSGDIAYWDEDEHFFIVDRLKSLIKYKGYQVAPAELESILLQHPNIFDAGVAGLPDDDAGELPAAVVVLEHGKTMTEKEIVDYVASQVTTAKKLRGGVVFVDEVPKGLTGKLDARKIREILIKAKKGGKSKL
smiles,measurement,value
Cc1ccc(C(=O)N/N=C/c2ccc([N+](=O)[O-])s2)cc1,outcome,inactive

# Source: PubChem BioAssay AID588451 (Broad Institute, 2011)
